Source: PubChem BioAssay (National Center for Advancing Translational Sciences (NCATS))
Shown are actives, neighbours in structure and some others; about 17% of the full set was active somewhere.
TDP1 cell CPT = qHTS for Inhibitors of human tyrosyl-DNA phosphodiesterase 1 (TDP1): qHTS in cells in presence of CPT. actives 12% (n = 420,000). Potency, µM (top dose mostly 46.2 µM), for inactives: at the top dose activity change, negative = growth inhibition, usual class: inhibitors. chicken DT40 Tdp1-/-;hTDP1 cells + 20 nM CPT, ATP luminescence, 48 h; also: % is scaled to controls: 0 for no effect and ±100 for the full control effect; nearly all actives have a fitted effect of over 55% in size
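Chicken DT40 Tdp1-/- cells complemented with human TDP1, 400 cells/well, exposed to compounds plus 20 nM camptothecin for at least 48 h at 37 C; viability read as ATP content by CellTiter-Glo luminescence.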
TDP1 block = qHTS Assay for Inhibitors of Tyrosyl-DNA Phosphodiesterase (TDP1). Tyrosyl-DNA phosphodiesterase 1 (Homo sapiens), Q9NUW8. recombinant TDP1, AlphaScreen DNA substrate cleavage. Potency, µM (highest dose often 130 µM), without a hit: top-dose activity change, negative = inhibition, hits mostly inhibitors. actives 0.28% (n = 350,000); also: % is scaled to controls: 0 for no effect and ±100 for the full control effect; nearly all actives have a fitted effect of over 40% in size
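Compounds were preincubated with Tdp1 (1 nM final) for 15 min at room temperature before substrate (15 nM final) started a 5 min reaction; beads (10 ug/ml final) were then added for 10 min before AlphaScreen detection.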
TDP1 cell noCPT = qHTS for Inhibitors of human tyrosyl-DNA phosphodiesterase 1 (TDP1): qHTS in cells in absence of CPT. Potency, µM (series often up to 46.2 µM), for the others: at the top dose activity change, negative = growth inhibition, usual class: inhibitors. actives 15% (n = 420,000). AID 686978, 2013. DT40 Tdp1-/- hTDP1 cells, no CPT, ATP luminescence, 48 h; also: % is scaled to controls: 0 for no effect and ±100 for the full control effect; nearly all actives have a fitted effect of over 55% in size
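Chicken DT40 Tdp1-/- cells complemented with human TDP1, screened without camptothecin (DMSO vehicle only), 400 cells/well. Compounds pin-transferred, cells incubated at 37 °C for at least 48 hr. Growth read as ATP-dependent luminescence (CellTiter-Glo, 30 min at RT).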
ClpP mod = qHTS Assay for Activators of ClpP; AID 651965, 2013; ATP-dependent Clp protease proteolytic subunit (Bacillus subtilis (strain 168)), P80244; actives 1.9% (n = 340,000); Potency, µM (series often up to 57.5 µM), for the others: top-dose activity change, negative = active; purified B. subtilis ClpP, FRET peptide cleavage, 20 min; active = well fitted falling curve with a large enough effect; inconclusive = small, poorly fitted or top-dose-only effect; inactive = no such curve, though single readings can be large or run the other way; also: the source files actives as falling curves though it sought activators and does not explain the sign; nearly all actives have a fitted effect of over 65% in size
Target sequence (P80244 whole entry, looked up): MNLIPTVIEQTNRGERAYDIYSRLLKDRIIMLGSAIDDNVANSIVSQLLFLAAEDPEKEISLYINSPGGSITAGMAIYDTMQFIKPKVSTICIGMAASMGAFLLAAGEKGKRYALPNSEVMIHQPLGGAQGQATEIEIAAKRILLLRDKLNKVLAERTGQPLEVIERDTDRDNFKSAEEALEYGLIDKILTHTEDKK
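ClpP 10 microg/mL final, pH 8 Tris/KCl buffer with BSA, glycerol, Tween-20; compound pinned in; FRET-FV substrate; RT 20 min; Ex320/Em430; ΔFRET vs ADEP 5.8 microM, DMSO, no enzyme.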
Active calls of the source: *; ? = inconclusive; · = no result given; [ ] = another dose, or the depositor's remark. Unless noted, calls follow the shape of the dose curve; as a rule, active = well fitted curve in the direction sought with a large enough effect; inconclusive = small, poorly fitted or top-dose-only effect, or another doubt; inactive = no such curve, though single readings can be large; an effect the other way counts as inactive or inconclusive. Potency is read from the fitted curve at half-maximal effect.

SMILES	TDP1 cell CPT	TDP1 block	TDP1 cell noCPT	ClpP mod
CCCc1nc2oc3c(OC)ncnc3c2c2c1COC(C)(C)C2	?	5%	21µM*	-1%
COc1ccccc1N1CCN(C(=O)CCCN2C(=O)c3cccc4cccc(c34)C2=O)CC1	16µM*	2%	29µM*	-20%
COc1ccc(C(=O)NCCN2CCOCC2)cc1S(=O)(=O)Nc1ccc(C)cc1	-12%	-1%[56.1 µM]	3%	-3%
COc1ccc(-c2ccnc(SCC(=O)Nc3ccccn3)n2)cc1	?	-4%[56.1 µM]	18µM*	35µM*
CN1CCN(C(=O)c2cnn(-c3cccc(Cl)c3)c2C2CCN(C(=O)OC(C)(C)C)CC2)CC1	-1%	-7%	-22%	0%
CC1CCN(CC(=O)n2c3c(c4ccccc42)CCCC3)CC1	?	5%	?	-1%
COc1ccc(Nc2c([N+](=O)[O-])ccc3c2=NC2(CCCCC2)N=3)cc1	?	12%	21µM*	·
Cc1ccc(-c2c(C(=O)NCCc3ccccc3)oc(=O)c3ccccc23)cc1	15µM*	-2%	?	-1%
CCCCCCCCCCCCC[N+](C)(C)Cc1ccccc1	0.65µM*	9%	0.58µM*	·
Cc1ccc(CNS(=O)(=O)c2ccc3[nH]c4c(c3c2)CCCCC4)cc1	?	1%	15µM*	16%
Cc1cccc(C2C=C(c3ccc(C)c(C)c3)Nc3nnnn32)c1 (stereo unspecified)	2.6µM*	3%	2.6µM*	-15%
O=C(NCc1ccco1)c1ccc2c(c1)N(Cc1ccccc1F)C(=O)c1ccccc1S2(=O)=O	-12%	3%	?	-3%
CN(c1ccccc1)S(=O)(=O)c1cccc(NC(=O)C2CC(=O)N(Cc3ccccc3)C2)c1 (stereo unspecified)	16µM*	2%	21µM*	-1%
COc1ccc(C)cc1-n1c(SCC(=O)Nc2cccc(C(=O)O)c2)nc2ccccc2c1=O	4%	2%	0%	-3%
Fc1ccc(-c2ccnc3nc(N4CCOCC4)nn23)cc1	-15%	4%	-3%	?
CC(C)(C)c1ccc2c(c1)N(CC(=O)NCCCN1CCN(c3ccccc3F)CC1)C(=O)CO2	?	8%	?	0%
O=C(CN1CCCCC1)Nc1cc(S(=O)(=O)N2CCOCC2)ccc1N1CCCC1	-19%	1%	-17%	-1%
CSc1ccc(C2c3[nH]c4ccccc4c3CCN2C(=O)CCC2CCCC2)cc1 (stereo unspecified)	?	8%	?	-6%
CO[C@H]1[C@H](NC(=O)c2cccc(F)c2)c2ccccc2C12CCN(Cc1ccco1)CC2	-3%	·	-16%	·
Cc1cc2ccccc2n1CCNC(=O)c1cccs1	-25%	6%	?	0%
CCOc1cccc(C(=O)N(Cc2ccc(C(C)C)cc2)C2CCS(=O)(=O)C2)c1 (stereo unspecified)	21µM*	-2%	?	1%
Cc1cc(C)c(-n2c(SCCS(=O)(=O)c3ccc(F)cc3)n[nH]c2=O)c(C)c1	26µM*	3%	23µM*	·
NC(=O)COC(=O)c1ccccc1Nc1ccc(SC(F)F)cc1	-19%	3%	?	0%
Nc1nc(=O)n(C2OC(CO)C(O)C2O)cc1Cl (stereo unspecified)	?	12%[56.1 µM]	5.2µM*	·
C=C(C)CSc1nc2c(c(=O)[nH]c(=O)n2C)n1Cc1ccccc1	?	·	?	-2%
SMILES	TDP1 cell CPT	TDP1 block	TDP1 cell noCPT	ClpP mod
Cc1noc(C)c1CSCC(=O)N1CCN(c2ccc(F)cc2)CC1	?	1%	18µM*	2%
Nc1nonc1-n1nnc(C(=O)N/N=C/c2ccccc2)c1CN1CCc2ccccc21	?	4%[0.0935 µM]	?	·
Cc1cccc(NC(=O)c2sc3nc4c(cc3c2N)CN(C(C)C)CC4)c1	21µM*	9%	?	-21%
Cc1[nH][nH]c(=O)c1N=Nc1ccc(Br)c(Cl)c1	?	·	23µM*	·
Clc1cccc(-n2ncc3c(NCCCn4ccnc4)ncnc32)c1	21µM*	10%	?	-8%
CN(c1ccccc1)S(=O)(=O)c1cccc(NC(=O)c2ccncc2)c1	6.5µM*	4%	8.2µM*	-2%
CC1(C(=O)NCc2cccc3ccccc23)CCN1Cc1cccc2c1OCO2 (stereo unspecified)	23µM*	·	15µM*	-2%
COc1ccc(-c2cc3nc(NCCNC(C)=O)n(C)c(=O)c3s2)c(C)c1	?	·	?	-22%
O=C(CCC(=O)OCC(=O)c1ccc(Cl)cc1)Nc1ccc(Oc2ccccc2)cc1	-3%	·	-10%	-3%
Cc1c(C)c2ccc(OCC(=O)NCc3ccccn3)cc2oc1=O	2%	6%	28%	4%
COc1ccc(-c2nc(C#N)c(NCc3ccc(C)cc3)o2)cc1OC	?	6%	?	32µM*
O=C(CN1C(=O)NC(c2ccccc2)(c2ccccc2)C1=O)NCc1ccccc1	-1%	1%	13%	1%
C=CCc1ccc(OCCOCCOc2cccc3cccnc23)c(OC)c1	?	5%	29µM*	-8%
COc1ccccc1NS(=O)(=O)c1cc(NC(=O)C2CCCO2)ccc1C (stereo unspecified)	-8%	0%	-12%	-1%
CCC(C)NC(=O)c1ccc(Cn2c(=O)c3cccn3c3cccnc32)cc1 (stereo unspecified)	-10%	3%	?	?
Cn1ncc2c(Nc3cccc(Cl)c3)nc(Nc3cccc(Cl)c3)nc21	16µM*	0%	12µM*	·
Cc1onc(-c2ccccc2)c1C(=O)c1c[nH]c(C(=O)NCCCN2CCOCC2)c1	12%	3%	-29%	·
CC(=O)Oc1ccc(C(=O)Nc2ccc3c(c2)OCCO3)cc1	15µM*	·	13µM*	0%
CCCN1CCN(c2ncnc3sc(C(=O)Nc4cccc(Cl)c4C)c(C)c23)CC1	?	-4%	21µM*	-1%
CCN(CC)c1cc2c(cc1F)c(=O)c(S(=O)(=O)c1ccccc1)cn2C	-28%	-3%	?	5%
O=S(=O)(Nc1ccc(F)cc1F)c1ccc(-n2cccn2)cc1	16µM*	0%	?	-1%
COc1ccccc1CNc1ncnc2ccc(-c3ccc(N(C)C)cc3)cc12	16µM*	23%[56.1 µM]	13µM*	·
COc1ccc(C(=O)Nc2ccccc2C(=O)NCC2CCCO2)cc1 (stereo unspecified)	?	1%	?	-3%
CC(=O)N1CCC2(CC1)CC(=O)c1cc(OCC(=O)NCc3ccco3)ccc1O2	-6%	-5%	-12%	11µM*
